Most compounds without a hit are left out; they make up all but 8.8% or so of the library.
HTT cytoprotect: Huntington cell model cytoprotection by ATP luminescence. PC12 HTT-Q103 induced, cytoprotection, ATP luminescence, 40 h. Potency, µM (doses to about 56.4 µM), without a hit: cytoprotection (ATP increase), actives largely listed as activators. hit rate 0.14% among 230,000; further: % of control where 0% means no effect; nearly all actives have a fitted effect of over 45% in size
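PC12 cells stably carrying ecdysone-inducible Htt exon 1 (Q103)–GFP were induced with 100 nM tebufenozide (final) alongside library compounds in a dose series. Cytoprotection was scored as retained ATP by ATPlite luminescence.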
Lamin A splicing: changes lamin A minigene splicing in HeLa cells; HeLa LMNA splicing GFP/RFP minigene ratio, 48 h; hit rate 0.01% among 200,000; Potency, µM (highest dose often 46.1 µM), for the others: at the top dose ratio change, negative = inhibition, most hits filed as inhibitors; AID 1487; active means well fitted inhibition curve with a large enough effect in the signal ratio, with a control signal flat, not every such curve was filed as active; inconclusive means small, poorly fitted or top-dose-only effect, or effect the other way, or a change in a side signal; the % refers to the signal ratio; further: on the % scale 0 is the no-effect control and ±100 the full control effect
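S3 HeLa stable clones carrying a lamin A-EGFP splicing minigene plus DsRed2 were seeded at 600 cells/well in Opti-MEM with 2% FBS, pin-dosed and incubated 48 h at 37°C. Acumen cytometry (488 nm) gave the GFP/RFP total-intensity ratio.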
HPGD inh: HPGD (human) dehydrogenase inhibition; AID 894; Potency, µM, for inactives: at the top dose activity change, negative = inhibition, usual class: inhibitors; P15428; purified HPGD, NADH fluorescence kinetic, PGE2 substrate; hit rate 4.3% among 150,000; active means well fitted inhibition curve with a large enough effect, not every such curve was filed as active; inconclusive means small, poorly fitted or top-dose-only effect, or another doubt; inactive means no such curve, though single readings can be large or run the other way; further: on the % scale 0 is the no-effect control and ±100 the full control effect
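NADH formation kinetics: reaction with 30 uM PGE2 and 1 mM NAD+ (final), 20 nM enzyme, Tris-HCl pH 8 with Tween 20, after 15 min compound preincubation at room temperature. Fluorescence change, last versus first of five reads.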
ALDH1A1 block: blocks purified human ALDH1A1 activity | Potency, µM (series often up to 75.3 µM), without a hit: top-dose activity, negative = inhibition, hits mostly inhibitors | AID 1030 | hit rate 7.3% among 220,000 | P00352 | Purified ALDH1A1, NADH fluorescence, propionaldehyde substrate; active means well fitted inhibition curve with a large enough effect, not every such curve was filed as active; inconclusive means small, poorly fitted or top-dose-only effect, or another doubt; inactive means no such curve, though single readings can be large or run the other way;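 further: plate controls were no enzyme wells and a reference inhibitor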
Target sequence (P00352 whole entry, looked up): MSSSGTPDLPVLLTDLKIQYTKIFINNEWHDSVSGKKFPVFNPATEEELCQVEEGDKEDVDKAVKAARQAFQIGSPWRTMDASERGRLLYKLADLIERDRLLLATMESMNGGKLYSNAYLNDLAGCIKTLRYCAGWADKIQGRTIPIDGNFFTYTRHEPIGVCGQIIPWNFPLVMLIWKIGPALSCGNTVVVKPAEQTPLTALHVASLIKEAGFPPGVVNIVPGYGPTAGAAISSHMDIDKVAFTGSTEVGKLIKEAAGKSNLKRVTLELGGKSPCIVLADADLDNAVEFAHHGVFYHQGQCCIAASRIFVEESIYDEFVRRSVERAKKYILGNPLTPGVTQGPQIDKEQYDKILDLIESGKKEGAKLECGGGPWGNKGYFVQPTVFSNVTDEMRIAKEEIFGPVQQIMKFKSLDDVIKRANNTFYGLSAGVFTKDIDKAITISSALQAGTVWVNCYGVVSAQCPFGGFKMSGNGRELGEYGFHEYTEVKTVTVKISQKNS
HttQ103 aggreg: reduces HttQ103-GFP aggregates in PC12 cells; Potency, µM (highest dose often 46.1 µM), without a hit: at the top dose activity change, negative = inhibition, hits mostly inhibitors; PC12 HttQ103-GFP aggregates, Acumen cytometry, 40 h; hit rate 1.1% among 220,000; further: on the % scale 0 is the no-effect control and ±100 the full control effect; nearly all actives have a fitted effect of over 60% in size
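PC12/HTTQ103-GFP, ecdysone-inducible; teb 100 nM; cpd qHTS titration; GFP aggregates read on laser cytometer, Ex 488/Em 500-530 nm.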
* = called active by the depositor; ! = a repeat was not active; [ ] = dose if it differs, or a comment. Unless noted, the call rests on the fitted dose curve; in most records, active means well fitted curve in the direction sought with a large enough effect; inconclusive means small, poorly fitted or top-dose-only effect, or another doubt; inactive means no such curve, though single readings can be large; an effect the other way counts as inactive or inconclusive. Potency means the concentration at half of the fitted maximal effect.

Screening COC(=O)C1CSc2[nH]c(=O)sc2C1c1ccccc1 (stereo unspecified) returned HTT cytoprotect 5%, Lamin A splicing 5%, HPGD inh -5%, ALDH1A1 block 32µM* and HttQ103 aggreg 12%.
Screening Cc1cccc(NC(=O)CSc2nnc(CNC(=O)c3ccc(S(=O)(=O)N(C)C)cc3)n2-c2ccccc2)c1 returned HTT cytoprotect -19%[10 µM], Lamin A splicing inconclusive, HPGD inh 5%, ALDH1A1 block 7.1µM* and HttQ103 aggreg 0%.
CC(C)(C)OC(=O)NCCCCCc1nnc(SCC(=O)Nc2cccc(Cl)c2)o1 was read as HTT cytoprotect -3%[0.074 µM], Lamin A splicing inconclusive, HPGD inh 14µM*, ALDH1A1 block inconclusive and HttQ103 aggreg 0%[9.22 µM].
`NC(=O)c1cccc([N+](=O)[O-])c1` gave HTT cytoprotect -2%, HPGD inh 0% and ALDH1A1 block 0%.
`CCOc1ccc(-n2c(SCC(=O)NCC3CCCO3)nc3c([nH]c4ccccc43)c2=O)cc1` (stereo unspecified) gave Lamin A splicing -1%[46 µM].
For C[n+]1cc[nH]c1SCC(=O)c1ccccc1 the results were HTT cytoprotect -18%, Lamin A splicing -6%, HPGD inh -8%, ALDH1A1 block 25µM* and HttQ103 aggreg 8%.
`COc1cccc(Nc2n[nH]c(=S)s2)c1` gave HTT cytoprotect 16%[10 µM], Lamin A splicing -15%, HPGD inh 10µM*, ALDH1A1 block 3.5µM* and HttQ103 aggreg 26%.
`Cc1cccc(NC(=O)c2sc3nc4c(c(-c5cccs5)c3c2N)CN(C)CC4)c1` gave HTT cytoprotect -13%, Lamin A splicing 14%, HPGD inh -17%, ALDH1A1 block 14µM* and HttQ103 aggreg 19%[9.22 µM].
For COc1ccc(NC(=O)c2ccc3c(=O)n(-c4ccc(OC)cc4OC)c(=S)[nH]c3c2)c(OC)c1 the results were HTT cytoprotect -31%, Lamin A splicing -9%[9.22 µM], ALDH1A1 block inconclusive and HttQ103 aggreg 1%.
NNC(=O)c1nnn(-c2nonc2N)c1CN1CCc2ccccc2C1 was read as HTT cytoprotect -4%, Lamin A splicing -14%[46 µM], ALDH1A1 block 4µM* and HttQ103 aggreg 9%.
Cc1nn(C2CCCO2)c(=O)nc1N (stereo unspecified) was read as HTT cytoprotect 2%[10 µM], ALDH1A1 block 15% and HttQ103 aggreg 21%.
Screening CCC(=O)Nc1ccccc1C(=O)OCc1ccc(C(=O)c2ccccc2)cc1 returned HTT cytoprotect -41%, Lamin A splicing 10%, HPGD inh 14µM*, ALDH1A1 block inconclusive and HttQ103 aggreg inconclusive.
N#Cc1ccc(CN2CCC3(CC2)CCN(S(=O)(=O)c2ccccc2)CC3)cc1 was read as HTT cytoprotect 10%, HPGD inh -5% and ALDH1A1 block inconclusive.
Screening CC(=O)N1CCN(c2ccc(NCc3ccc(C)cc3)cc2)CC1 returned HTT cytoprotect -17%[10 µM], Lamin A splicing inconclusive, HPGD inh 0%, ALDH1A1 block inconclusive and HttQ103 aggreg 22%.
COC(=O)c1ccc(CNCC(=O)Nc2ccc(C(=O)OC)cc2)cc1 was read as Lamin A splicing inconclusive, HPGD inh 28µM*, ALDH1A1 block -5% and HttQ103 aggreg 7%.
Screening CN(c1ccccc1)S(=O)(=O)c1cccc(NC(=O)CSc2n[nH]c(N)n2)c1 returned HTT cytoprotect 11%[10 µM] and HttQ103 aggreg -8%[9.22 µM].
For CCC(=O)Nc1ccccc1C(=O)OC(c1ccccc1)c1ccccc1 the results were HTT cytoprotect -10%[10 µM], Lamin A splicing inconclusive, HPGD inh inconclusive, ALDH1A1 block inconclusive and HttQ103 aggreg -10%.
For CCOC(=O)c1cnc(SCc2cccc(C)c2)nc1N the results were HTT cytoprotect 7%[10 µM], Lamin A splicing inconclusive, HPGD inh inconclusive, ALDH1A1 block 25µM* and HttQ103 aggreg -18%.
Screening CC12CCC(c3n[nH]c(=S)nc31)C2(C)C (stereo unspecified) returned Lamin A splicing 1%, HPGD inh inconclusive, ALDH1A1 block 20µM* and HttQ103 aggreg inconclusive.
CC1CCN(c2c(NCC3CCC(C(=O)N4CCCC(C)C4)CC3)c(=O)c2=O)CC1 (stereo unspecified) was read as HTT cytoprotect -14%, Lamin A splicing -4%, HPGD inh 0.63µM*, ALDH1A1 block 7% and HttQ103 aggreg 2%.
`COc1c(C)cc(C(=O)C2CCCN(C(=O)c3cc(C)nc(C)n3)C2)cc1C` (stereo unspecified) gave HTT cytoprotect -26%[10 µM], ALDH1A1 block -5% and HttQ103 aggreg -5%[9.22 µM].
For Cc1sc2nc(C3CC3)nc(SCC(=O)N3CCc4ccccc4C3)c2c1C the results were HTT cytoprotect -8%[10 µM], Lamin A splicing -13%, HPGD inh inconclusive, ALDH1A1 block 14µM* and HttQ103 aggreg 7.1µM*.
CCC1=C2CC[C@H]3C(=O)N(c4ccccc4)C(=O)[C@H]3[C@H]2[C@@]2(Cc3ccccc3)C(=NCCOC)OC(=O)N2C1=O was read as HTT cytoprotect -2%, HPGD inh -14% and ALDH1A1 block 3%.
Cc1ccc(C)c2sc(NC(=O)c3ccc(S(=O)(=O)N4CCC(C)CC4)cc3)nc12 was read as Lamin A splicing 5%[46 µM].
For CCCn1c(C)nc2c(NCCN3CCCC3)nc(C)nc21 the results were HTT cytoprotect 6%, HPGD inh -6% and ALDH1A1 block -1%.
O=S(=O)(NCCCc1ccccc1)c1ccccc1 was read as HTT cytoprotect 5%, Lamin A splicing 3%, HPGD inh -10%, ALDH1A1 block inconclusive and HttQ103 aggreg -17%.
Screening Cc1cc(O)c(C(c2ccccc2)N2CCN(c3ccccc3)CC2)c(=O)n1Cc1ccco1 (stereo unspecified) returned Lamin A splicing -10%[46 µM].
Screening O=S(=O)(Nc1nnc(-c2ccccc2)s1)c1ccc(Cl)cc1 returned HTT cytoprotect -24%, Lamin A splicing inconclusive, HPGD inh -10%, ALDH1A1 block 3% and HttQ103 aggreg 35µM*.
For CCCN1CCN(c2ncnc3c2nnn3Cc2ccccc2)CC1 the results were HTT cytoprotect 4%, Lamin A splicing -15%, HPGD inh 25µM*, ALDH1A1 block 10µM* and HttQ103 aggreg -2%.
For O=C1NC(c2ccc(Br)cc2)Nc2sc3c(c21)CCC3 (stereo unspecified) the results were HTT cytoprotect -4%, Lamin A splicing 1%, HPGD inh -30%, ALDH1A1 block inconclusive and HttQ103 aggreg 11%.
CC(C)CN1CC[C@@]2(CCCN(C(=O)c3ccco3)C2)C1 was read as HTT cytoprotect -30%, HPGD inh -5% and ALDH1A1 block 0.45µM*.
C=C1C(=O)[C@@]23[C@H](O)C[C@@H]4C(C)(C)CC[C@H](O)[C@@]4(C)[C@@H]2CC[C@@H]1[C@H]3O was read as Lamin A splicing inconclusive, HPGD inh -21%, ALDH1A1 block 0% and HttQ103 aggreg 2.8µM*.
